# From the supplement of paper PMC10849652
# The full data set covers some 8,800 targets. This sample favours those with a hit. About 0.5% of all pairs of compound and target were hits. Values without a mark were called inactive.
# Tests used:
# Assay in all cases: log2 fold change, soluble protein after heating vs DMSO (PISA); higher = thermal stabilisation; K562 lysate, 10 uM; active = over 0.2 and 3.5 SD of the protein, either way, in both replicates (recomputed)
# [1] = compound: CCCS(=O)(=O)Nc1ccc(F)c(C(=O)c2c[nH]c3ncc(-c4ccc(Cl)cc4)cc23)c1F [vemurafenib]
# Method in brief: (§1)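 Following dounce homogenisation of K562 pellets in PBS pH 7.4 with 1 mM MgCl2, crude extract at 1 mg/mL protein was incubated for 30 min with 10 μM compound. Aliquots were then heated for 3 min over 48°C-58°C and pooled, NP-40 was added to 0.5% at 4°C, and soluble protein was recovered as the supernatant at 21,000xg for 90 min. Channel-sum-equalised TMTpro 16plex LC-MS/MS quantified this protein. Each value, from duplicates, is a log-two fold change in thermal stability relative to solvent controls.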
# [2] = compound: CCN(CCCOc1ccc2c(Nc3cc(CC(=O)Nc4cccc(F)c4)[nH]n3)ncnc2c1)CCOP(=O)(O)O [barasertib]
# Method in brief: as §1
# [3] = compound: CC[C@@H]1C(=O)N(C)c2cnc(Nc3ccc(C(=O)NC4CCN(C)CC4)cc3OC)nc2N1C1CCCC1
# Method in brief: as §1
# [4] = compound: CCn1c(C(=O)N(C2CC2)C2CC2)cc2c3c(ncn3C)c(Nc3cc(C)n(C)n3)nc21
# Method in brief: as §1
# [5] = compound: CCn1cc(-c2ccnc3[nH]c(-c4cccc(CN(C)C)c4)cc23)c(-c2ccc(NC(=O)N(C)C)cc2)n1
# Method in brief: as §1
# [6] = compound: CN1CCC(CNc2ccc3ncc(-c4cccc(OC(F)(F)F)c4)n3n2)CC1
# Method in brief: as §1
# [7] = compound: CN1CCN(CCOc2cc(OC3CCOCC3)c3c(Nc4c(Cl)ccc5c4OCO5)ncnc3c2)CC1 [saracatinib]
# Method in brief: as §1
# [8] = compound: CN1CCN(c2nc(C3=C(c4c[nH]c5ccccc45)C(=O)NC3=O)c3ccccc3n2)CC1 [sotrastaurin]
# Method in brief: as §1
# [9] = compound: CN1CC[C@H](c2c(O)cc(O)c3c(=O)cc(-c4ccccc4Cl)oc23)[C@H](O)C1 [alvocidib]
# Method in brief: as §1
# [10] = compound: CN1CCc2c(c3ccccc3n2Cc2ccc(C(=O)NO)cc2)C1 [Tubastatin A]
# Method in brief: as §1
# [11] = compound: CNC(=O)C1=CC=CC=C1NC2=NC(=NC=C2Cl)NC3=C(C=C(C=C3)N4CCOCC4)OC
# Method in brief: as §1
# [12] = compound: CNC(=O)c1ccc(Nc2ncc(C(F)(F)F)c(NCc3nccnc3N(C)S(C)(=O)=O)n2)cc1 [defactinib]
# Method in brief: as §1
# [13] = compound: CNc1nc(-c2ccc3c(N)n[nH]c3c2)cc(N2C[C@@H](C(=O)NC3CCCCC3)CC[C@H]2C)n1
# Method in brief: as §1
# [14] = compound: COC(=O)N[C@@H](C)CNc1nccc(-c2cn(C(C)C)nc2-c2cc(Cl)cc(NS(C)(=O)=O)c2F)n1 [encorafenib]
# Method in brief: as §1
# [15] = compound: COC(=O)[C@H](CCSC)NC(=O)C1=C(C=C(C=C1)NC[C@H](CS)N)C2=CC=CC=C2
# Method in brief: as §1
# [16] = compound: COc1cc(Nc2ncc3c(n2)-c2ccc(Cl)cc2C(c2c(F)cccc2OC)=NC3)ccc1C(=O)O [alisertib]
# Method in brief: as §1
# [17] = compound: COc1cc2ncnc(Nc3ccc(F)c(Cl)c3)c2cc1OCCCN1CCOCC1 [gefitinib]
# Method in brief: as §1
# [18] = compound: CCCS(=O)(=O)Nc1ccc(F)c(C(=O)c2c[nH]c3ncc(Cl)cc23)c1F
# Method in brief: as §1
# [19] = compound: CC[C@@H]1C(=O)N(C)c2cnc(Nc3ccc(C(=O)N[C@H]4CC[C@H](N5CCN(CC6CC6)CC5)CC4)cc3OC)nc2N1C(C)C [volasertib]
# Method in brief: as §1
# [20] = compound: COc1cc2nc(-c3cc(F)ccc3O)nc(N[C@@H]3CNC[C@H]3C(C)(C)O)c2cc1OC
# Method in brief: as §1
# Chain of UniProt Q8IYX8 (Q8IYX8 whole entry, looked up): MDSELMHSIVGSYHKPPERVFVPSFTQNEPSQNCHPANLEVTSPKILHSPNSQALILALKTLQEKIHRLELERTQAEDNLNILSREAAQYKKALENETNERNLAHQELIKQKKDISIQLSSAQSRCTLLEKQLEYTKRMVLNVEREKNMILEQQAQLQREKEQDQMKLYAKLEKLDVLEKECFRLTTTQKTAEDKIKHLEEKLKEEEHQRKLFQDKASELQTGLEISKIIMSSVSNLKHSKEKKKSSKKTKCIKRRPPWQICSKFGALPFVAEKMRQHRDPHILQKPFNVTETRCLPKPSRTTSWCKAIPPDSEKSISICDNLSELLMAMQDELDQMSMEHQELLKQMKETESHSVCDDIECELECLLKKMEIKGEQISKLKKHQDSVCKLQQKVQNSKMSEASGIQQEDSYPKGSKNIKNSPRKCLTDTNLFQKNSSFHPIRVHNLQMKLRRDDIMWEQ
# Chain of UniProt P13994 (P13994 whole entry, looked up): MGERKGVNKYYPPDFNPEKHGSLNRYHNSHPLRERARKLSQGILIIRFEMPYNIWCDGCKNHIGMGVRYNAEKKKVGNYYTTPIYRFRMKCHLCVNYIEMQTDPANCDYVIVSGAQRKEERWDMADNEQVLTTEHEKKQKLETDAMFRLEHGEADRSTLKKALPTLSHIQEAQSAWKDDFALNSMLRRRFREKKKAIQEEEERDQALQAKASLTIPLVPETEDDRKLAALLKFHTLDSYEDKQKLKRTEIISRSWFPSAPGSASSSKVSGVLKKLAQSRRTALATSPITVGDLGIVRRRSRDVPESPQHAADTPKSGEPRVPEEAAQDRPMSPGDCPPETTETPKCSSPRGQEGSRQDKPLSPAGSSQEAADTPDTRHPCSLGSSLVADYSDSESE
# Chain of UniProt O43303 (O43303 whole entry, looked up): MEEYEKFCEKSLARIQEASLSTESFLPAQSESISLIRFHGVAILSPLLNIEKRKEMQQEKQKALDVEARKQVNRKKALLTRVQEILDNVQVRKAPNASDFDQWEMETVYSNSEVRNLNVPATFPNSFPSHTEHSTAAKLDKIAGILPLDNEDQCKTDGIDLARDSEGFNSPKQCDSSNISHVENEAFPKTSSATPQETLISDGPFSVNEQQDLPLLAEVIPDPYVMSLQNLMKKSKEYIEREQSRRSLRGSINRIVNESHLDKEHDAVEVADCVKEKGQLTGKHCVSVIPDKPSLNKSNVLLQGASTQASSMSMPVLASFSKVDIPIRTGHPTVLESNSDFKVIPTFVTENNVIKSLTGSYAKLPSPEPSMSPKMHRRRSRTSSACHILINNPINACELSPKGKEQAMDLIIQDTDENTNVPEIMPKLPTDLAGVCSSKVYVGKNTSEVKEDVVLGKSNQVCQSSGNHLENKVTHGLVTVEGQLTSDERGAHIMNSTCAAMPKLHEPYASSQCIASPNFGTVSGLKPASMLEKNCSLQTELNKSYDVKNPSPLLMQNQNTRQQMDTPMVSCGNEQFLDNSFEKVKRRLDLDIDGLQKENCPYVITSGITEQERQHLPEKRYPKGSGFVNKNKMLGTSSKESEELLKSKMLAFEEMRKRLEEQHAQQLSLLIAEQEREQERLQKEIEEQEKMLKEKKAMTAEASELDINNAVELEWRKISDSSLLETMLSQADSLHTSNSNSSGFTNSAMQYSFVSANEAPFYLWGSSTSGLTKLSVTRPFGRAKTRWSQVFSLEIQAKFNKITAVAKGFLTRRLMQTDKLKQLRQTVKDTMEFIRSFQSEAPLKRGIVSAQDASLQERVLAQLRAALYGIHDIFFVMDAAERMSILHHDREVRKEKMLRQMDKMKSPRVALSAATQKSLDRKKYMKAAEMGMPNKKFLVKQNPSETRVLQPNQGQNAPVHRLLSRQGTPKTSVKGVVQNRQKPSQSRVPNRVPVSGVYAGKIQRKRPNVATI
# Chain of UniProt P55210 (P55210 whole entry, looked up): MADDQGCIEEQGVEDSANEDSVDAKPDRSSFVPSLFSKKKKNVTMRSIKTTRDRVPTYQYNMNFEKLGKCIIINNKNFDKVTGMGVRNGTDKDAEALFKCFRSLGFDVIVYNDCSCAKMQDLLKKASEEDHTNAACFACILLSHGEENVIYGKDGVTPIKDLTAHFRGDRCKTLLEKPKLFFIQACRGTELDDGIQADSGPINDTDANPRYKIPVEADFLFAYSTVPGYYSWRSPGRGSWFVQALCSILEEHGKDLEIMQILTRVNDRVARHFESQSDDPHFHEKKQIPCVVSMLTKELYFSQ
# Chain of UniProt Q12983 (Q12983 whole entry, looked up): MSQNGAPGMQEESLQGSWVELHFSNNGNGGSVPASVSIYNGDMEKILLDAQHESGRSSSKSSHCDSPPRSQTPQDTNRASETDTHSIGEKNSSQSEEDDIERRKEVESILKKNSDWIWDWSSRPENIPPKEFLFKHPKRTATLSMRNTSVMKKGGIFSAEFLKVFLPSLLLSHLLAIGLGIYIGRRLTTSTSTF
# Chain of UniProt Q5H9F3 (Q5H9F3 whole entry, looked up): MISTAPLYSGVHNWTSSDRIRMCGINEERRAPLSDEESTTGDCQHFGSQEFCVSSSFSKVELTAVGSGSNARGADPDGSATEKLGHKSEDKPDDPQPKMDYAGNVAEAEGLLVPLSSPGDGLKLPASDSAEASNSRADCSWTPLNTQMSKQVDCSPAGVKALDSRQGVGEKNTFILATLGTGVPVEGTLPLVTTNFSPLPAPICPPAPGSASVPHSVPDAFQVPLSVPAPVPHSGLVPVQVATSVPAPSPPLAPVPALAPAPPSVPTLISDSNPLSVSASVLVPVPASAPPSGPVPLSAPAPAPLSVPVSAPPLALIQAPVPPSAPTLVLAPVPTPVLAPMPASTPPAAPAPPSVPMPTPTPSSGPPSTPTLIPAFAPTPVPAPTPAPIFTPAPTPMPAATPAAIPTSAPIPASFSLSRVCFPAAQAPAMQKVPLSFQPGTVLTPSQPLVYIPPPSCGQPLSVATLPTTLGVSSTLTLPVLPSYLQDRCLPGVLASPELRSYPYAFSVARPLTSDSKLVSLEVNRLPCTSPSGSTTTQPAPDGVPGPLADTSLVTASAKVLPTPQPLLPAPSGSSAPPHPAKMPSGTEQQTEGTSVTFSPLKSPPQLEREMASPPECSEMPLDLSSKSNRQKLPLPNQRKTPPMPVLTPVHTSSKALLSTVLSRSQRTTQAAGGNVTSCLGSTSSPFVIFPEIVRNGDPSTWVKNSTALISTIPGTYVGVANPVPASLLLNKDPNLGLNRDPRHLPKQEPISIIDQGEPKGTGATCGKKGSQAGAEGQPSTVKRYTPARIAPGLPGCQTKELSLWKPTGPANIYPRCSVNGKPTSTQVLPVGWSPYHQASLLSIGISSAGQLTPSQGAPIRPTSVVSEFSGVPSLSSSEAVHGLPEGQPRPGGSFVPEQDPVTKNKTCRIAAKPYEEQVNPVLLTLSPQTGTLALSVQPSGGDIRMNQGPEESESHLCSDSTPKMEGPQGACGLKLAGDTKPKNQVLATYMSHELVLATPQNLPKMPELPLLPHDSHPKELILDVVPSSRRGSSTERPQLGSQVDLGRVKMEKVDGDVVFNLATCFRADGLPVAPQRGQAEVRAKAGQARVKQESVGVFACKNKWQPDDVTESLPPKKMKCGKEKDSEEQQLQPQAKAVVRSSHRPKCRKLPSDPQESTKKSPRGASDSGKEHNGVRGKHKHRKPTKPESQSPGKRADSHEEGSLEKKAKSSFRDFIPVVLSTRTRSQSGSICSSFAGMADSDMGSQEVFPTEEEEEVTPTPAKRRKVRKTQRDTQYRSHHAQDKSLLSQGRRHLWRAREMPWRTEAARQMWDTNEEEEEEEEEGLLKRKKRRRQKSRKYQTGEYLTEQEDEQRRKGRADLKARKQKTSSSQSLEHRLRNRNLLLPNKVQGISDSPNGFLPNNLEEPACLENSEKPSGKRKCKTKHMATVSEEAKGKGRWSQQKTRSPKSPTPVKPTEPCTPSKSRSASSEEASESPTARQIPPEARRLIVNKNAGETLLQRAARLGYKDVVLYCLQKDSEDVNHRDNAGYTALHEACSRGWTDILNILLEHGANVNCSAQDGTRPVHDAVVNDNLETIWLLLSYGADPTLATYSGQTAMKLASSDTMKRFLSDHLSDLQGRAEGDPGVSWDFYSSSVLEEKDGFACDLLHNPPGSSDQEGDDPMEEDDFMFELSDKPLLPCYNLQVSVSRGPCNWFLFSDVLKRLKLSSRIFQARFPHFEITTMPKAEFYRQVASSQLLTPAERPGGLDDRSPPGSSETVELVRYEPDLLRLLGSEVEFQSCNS
# Chain of UniProt Q96SZ6 (Q96SZ6 whole entry, looked up): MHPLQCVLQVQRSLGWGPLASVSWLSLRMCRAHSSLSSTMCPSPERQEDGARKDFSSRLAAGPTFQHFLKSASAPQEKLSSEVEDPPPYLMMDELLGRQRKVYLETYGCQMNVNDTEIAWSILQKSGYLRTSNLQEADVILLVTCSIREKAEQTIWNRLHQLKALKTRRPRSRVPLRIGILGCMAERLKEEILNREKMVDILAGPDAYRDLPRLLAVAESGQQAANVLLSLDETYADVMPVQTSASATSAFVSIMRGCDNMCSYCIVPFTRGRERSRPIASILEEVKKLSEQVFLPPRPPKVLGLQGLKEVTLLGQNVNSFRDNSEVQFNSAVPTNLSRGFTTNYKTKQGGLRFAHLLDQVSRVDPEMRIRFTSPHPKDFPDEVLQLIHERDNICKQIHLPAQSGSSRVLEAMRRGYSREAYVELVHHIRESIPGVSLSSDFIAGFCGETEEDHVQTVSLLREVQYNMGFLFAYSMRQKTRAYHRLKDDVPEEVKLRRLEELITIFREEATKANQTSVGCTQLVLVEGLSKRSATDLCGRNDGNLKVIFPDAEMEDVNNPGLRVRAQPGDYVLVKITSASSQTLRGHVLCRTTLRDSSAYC
Target,log2 fold change [1],log2 fold change [2],log2 fold change [3],log2 fold change [4],log2 fold change [5],log2 fold change [6],log2 fold change [7],log2 fold change [8],log2 fold change [9],log2 fold change [10],log2 fold change [11],log2 fold change [12],log2 fold change [13],log2 fold change [14],log2 fold change [15],log2 fold change [16],log2 fold change [17],log2 fold change [18],log2 fold change [19],log2 fold change [20]
CEP152 (UniProt O94986),0.031,0.106,0.25,0.008,-0.009,0.272,0.051,-0.039,-0.077,-0.061,0.019,0.019,0.182,-0.064,0.04,-0.007,0.008,–,–,–
CASP7 isoform 3 (UniProt P55210),–,0.059,-0.148,-0.119,–,–,0.056,-0.091,–,-0.051,-0.016,–,-0.059,0.16,0.379 (active),-0.058,0.108,-0.117,-0.049,0.079
CDC25A (UniProt P30304),–,–,–,0.033,–,–,-0.022,0.092,–,-0.406 (active),-0.121,–,0.035,–,–,0.005,-0.002,0.038,-0.053,0.019
ATXN2 (UniProt F8WB06),–,–,–,–,–,–,-0.088,–,–,–,–,–,-0.09,–,–,–,–,–,–,–
BNIP3 (UniProt Q12983),–,-0.037,0.069,-0.023,-0.307,0.149,0.118,0.03,-0.065,-0.058,0.076,–,0.081,0.015,0.018,-0.043,0.021,0.035,0.116,-0.128
C9orf72 (UniProt Q96LT7),–,-0.091,0.034,0.022,-0.065,-0.015,0.082,0.011,0.001,0,-0.036,–,0.058,0.125,0.259 (active),0.014,-0.106,-0.03,0.088,0.102
CCAR2 (UniProt G3V119),–,–,–,–,–,–,–,–,–,–,–,–,–,–,–,–,–,0.087,-0.074,-0.032
ATG4D (UniProt Q86TL0),–,-0.074,0.055,0.116,–,–,-0.188,0.058,–,-0.09,–,–,-0.008,-0.031,-0.155,–,–,–,–,–
BUD13 (UniProt Q9BRD0),–,0.092,-0.07,-0.037,0.076,-0.064,0.096,0.025,0.033,-0.015,-0.022,–,0.068,0.007,0.004,0.017,0.108,–,–,–
C3AR1 (UniProt Q16581),–,-0.172,–,–,-0.664 (active),-0.286,–,-0.004,0.055,–,–,–,–,–,–,0.358,0.053,–,–,–
CEP57L1 (UniProt Q8IYX8),–,-0.06,0.227,0.044,-0.028,-0.066,-0.065,-0.007,-0.024,-0.143,0.141,–,-0.09,0.118,-0.023,-0.003,-0.038,–,–,–
CCDC130 (UniProt P13994),–,0.045,0.036,-0.027,–,–,–,0.147,–,-0.066,-0.275,–,–,-0.015,0.09,–,–,–,–,–
CDK5RAP1 (UniProt Q96SZ6),-0.03,0.025,0.059,0.035,0.023,0.026,0.026,-0.037,0.019,-0.023,-0.06,0.018,-0.024,-0.057,0.029,-0.003,-0.007,–,–,–
BCORL1 isoform 3 (UniProt Q5H9F3),0.123,–,-0.033,-0.018,-0.546,0.344,-0.082,-0.099,-0.328,-0.006,-0.064,-0.213,0.113,0.022,0.021,–,–,–,–,–
CARHSP1 (UniProt H3BNU9),–,0.246,–,–,0.16,-0.522,–,–,-0.027,–,–,–,–,–,–,-0.107,-0.213,0.032,-0.161,-0.003
"BRAF, A0A2R8Y8E0",1.34,–,-0.287,–,–,–,–,–,–,–,–,-0.029,–,1.3,0.076,–,–,–,–,–
CCP110 (UniProt O43303),-0.202,0.07,-0.141,-0.022,–,–,-0.06,0.005,–,-0.045,-0.115,0.181,0.008,0.075,0.125,–,–,–,–,–
